Most compounds without a hit are left out; they make up all but 10% or so of the library.
CtBP-E1A inh – qHTS Assay for Inhibitors of the CtBP/E1A Interaction; CtBP / adenovirus E1A interaction (AlphaScreen); AlphaScreen GST-E1A/His-CtBP binding, 1536-well; stronger effect = lower value; activity change, % (concentration not given with the values); 340,000 compounds, 0.49% hits; in the data active means activity change below about -65%; inconclusive means mostly about -30% to -63%; further: on the % scale 0 is the no-effect control and ±100 the full control effect
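In 5 uL wells, 23 nL compound meets equimolar GST-E1A and His-CtBP (5X stock 125 nM each) for 2 h, 37 °C. Beads (5X, 50 ug/mL) then 1 h, 37 °C, dark.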
JMJD2A Tudor inh – qHTS Assay for Inhibitors of JMJD2A-Tudor Domain; AlphaScreen JMJD2A-Tudor / H3K4me3 peptide binding; Potency, µM (titrated, usually from 114 µM), inactives show top-dose activity change, negative = inhibition, usual class: inhibitors; 390,000 compounds, 4.4% hits; AID 504339, 2011; further: potency means the concentration at half of the fitted maximal effect; on the % scale 0 is the no-effect control and ±100 the full control effect; nearly all actives have a fitted effect of over 50% in size
Six1-Eya2 blk – qHTS Assay for Inhibitors of the Six1/Eya2 Interaction | activity change, % (concentration not given with the values) | 360,000 compounds, 0.56% hits | AlphaScreen GST-Six1/His-Eya2 binding, biochemical; stronger effect = lower value; in the data active means activity change below about -65%; inconclusive means mostly about -30% to -63%; further: on the % scale 0 is the no-effect control and ±100 the full control effect
Target sequence (O00167 whole entry, looked up): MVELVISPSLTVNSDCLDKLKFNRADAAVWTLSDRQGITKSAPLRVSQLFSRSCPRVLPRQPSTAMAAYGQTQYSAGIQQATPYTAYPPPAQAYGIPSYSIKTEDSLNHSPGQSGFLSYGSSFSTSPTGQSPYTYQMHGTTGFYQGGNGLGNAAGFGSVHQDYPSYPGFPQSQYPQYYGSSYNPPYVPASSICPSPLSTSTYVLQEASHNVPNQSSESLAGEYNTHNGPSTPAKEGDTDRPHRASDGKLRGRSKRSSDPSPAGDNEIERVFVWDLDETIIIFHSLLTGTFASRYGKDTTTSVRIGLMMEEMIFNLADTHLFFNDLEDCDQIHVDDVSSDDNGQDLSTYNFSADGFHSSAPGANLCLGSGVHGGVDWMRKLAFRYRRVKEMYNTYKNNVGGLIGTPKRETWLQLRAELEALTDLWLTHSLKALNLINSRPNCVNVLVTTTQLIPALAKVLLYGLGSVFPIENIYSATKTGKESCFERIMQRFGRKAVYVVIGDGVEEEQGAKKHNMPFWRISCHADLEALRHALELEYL
Target sequence (Q15475 whole entry, looked up): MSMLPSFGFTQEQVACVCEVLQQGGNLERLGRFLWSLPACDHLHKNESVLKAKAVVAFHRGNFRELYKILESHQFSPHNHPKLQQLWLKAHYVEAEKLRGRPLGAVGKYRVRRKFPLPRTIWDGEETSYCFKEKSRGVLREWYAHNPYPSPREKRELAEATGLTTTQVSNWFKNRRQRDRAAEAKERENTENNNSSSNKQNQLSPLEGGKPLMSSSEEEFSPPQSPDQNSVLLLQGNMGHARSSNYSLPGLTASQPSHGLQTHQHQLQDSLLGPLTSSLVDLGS
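GST-Six1 + His-Eya2 (5X stock: 250/500 nM); Tris pH 8.0, 300 mM NaCl, 0.05% BSA, 0.02% Tween 20; GSH donor/Ni acceptor beads; 1 h 37 °C dark; AlphaScreen readout.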
G9a inh – qHTS Assay for Inhibitors of Histone Lysine Methyltransferase G9a; AID 504332, 2011; G9a H3K9 monomethylation, AlphaScreen, 2 h; Potency, µM (top dose mostly 102 µM), for the others: top-dose activity, negative = inhibition, usual class: inhibitors; Histone-lysine N-methyltransferase EHMT2 (Homo sapiens), Q96KQ7; 350,000 compounds, 8.8% hits; further: potency means the concentration at half of the fitted maximal effect; on the % scale 0 is the no-effect control and ±100 the full control effect; nearly all actives have a fitted effect of over 75% in size
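Compounds were preincubated with 20 nM G9a for 15 min, after which biotinylated H3K9 peptide (500 nM) and SAM (20 uM) started a 2 h room-temperature reaction. Monomethylated product was quantified by antibody-based AlphaScreen chemiluminescence.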
HP1b binding inh – HTS for Inhibitors of HP1-beta Chromodomain Interactions with Methylated Histone Tails | AlphaScreen HP1-beta / biotin-H3K9me3 peptide binding | Potency, µM (top dose mostly 114 µM), without a hit: top-dose activity change, negative = inhibition, most hits filed as inhibitors | 390,000 compounds, 0.56% hits; further: potency means the concentration at half of the fitted maximal effect; nearly all actives have a fitted effect of over 70% in size
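Compound inhibition of the preformed complex between 50 nM HP1-beta and 50 nM biotinylated H3K9me3 peptide was read by AlphaScreen. Buffer was PBS pH 7.4 with 0.01% Tween-20. Incubations ran 30 min at room temperature, with 10 ug/mL donor/acceptor beads.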
BAZ2B inh – qHTS Assay for Inhibitors of BAZ2B; Bromodomain adjacent to zinc finger domain protein 2B (Homo sapiens), Q9UIF8; AlphaScreen BAZ2B-H3K14Ac peptide displacement; Potency, µM (doses to about 114 µM), without a hit: at the top dose activity change, negative = inhibition, most hits filed as inhibitors; 360,000 compounds, 4.4% hits; AID 504333, 2011; further: potency means the concentration at half of the fitted maximal effect; on the % scale 0 is the no-effect control and ±100 the full control effect; nearly all actives have a fitted effect of over 60% in size
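AlphaScreen luminescence quantifies BAZ2B engagement of H3K14Ac peptide; the protein and biotinylated peptide are both at 50 nM final, buffer PBS pH 7.4 with 0.01% Tween-20, all steps at room temperature.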
An asterisk follows results filed as active; ? = inconclusive; nt = no result given; ! = a repeat was not active; [ ] = dose if it differs, or a comment. Unless noted, the call rests on the fitted dose curve; in most records, active means well fitted inhibition curve with a large enough effect; inconclusive means small, poorly fitted or top-dose-only effect; inactive means no such curve, though single readings can be large or run the other way.

SMILES	CtBP-E1A inh	JMJD2A Tudor inh	Six1-Eya2 blk	G9a inh	HP1b binding inh	BAZ2B inh
COc1ccc(CCNC(=O)CS(=O)(=O)c2cn(CC(=O)N3CCOCC3)c3ccccc23)cc1OC	0	-19%	5	50µM*	26%	nt
Cc1cc2c(cc1S(=O)(=O)Nc1cc(C(F)(F)F)cc(C(F)(F)F)c1)OCC(=O)N2	nt	-17%	nt	14%[59 µM]	44%	3%
COC(=O)/C(=C1/Oc2cc(C)oc(=O)c2S1)C(F)(F)F	-83*	-1%	?	13%[59 µM]	19%	6%
COc1ccccc1N1CCN(C(=O)Cn2ncc3c(=O)oc4ccc(C)cc4c32)CC1	nt	-2%	nt	-10%[59 µM]	37%	-14%
CC(=O)c1ccc(NC(=O)CCS(=O)(=O)c2ccc3c(c2)n(C)c(=O)c(=O)n3C)cc1	8	79µM*	4	?	-18%	79µM*
O=C(C1CCCN(c2nnc(-n3cccc3)s2)C1)N1CCN(c2ccccc2)CC1 (stereo not given)	1	?	-30	50µM*	-3%	?
Cc1ccc2oc(=O)c3cc(C(=O)NCCN4CCc5ccccc5C4)sc3c2c1	-20	-24%	-17	50µM*	39%	-28%
Fc1ccc(CSc2nc3ncccc3[nH]2)cc1	1	-4%	5	50µM*	-12%	-4%
CC(Cc1ccccc1)(NC(=O)CN)c1ccccc1 (stereo not given)	nt	nt	nt	18%[59 µM]	nt	79µM*
CC(=O)c1cccc(S(=O)(=O)NC(C)C2CC3CCC2C3)c1 (stereo not given)	6	-22%	7	50µM*	12%	-5%
COc1ccc(NS(=O)(=O)c2ccc3oc(=S)[nH]c3c2)cc1	-2	4%[11.4 µM]	-1	35µM*	38%	-21%
COc1ccc(Nc2nccc(-c3cccc(N)c3)n2)cc1	0	-35%	4	-23%	-9%	56µM*
COc1ccccc1C(O)c1ncc(-c2ccccc2C)[nH]1 (stereo not given)	2	nt	0	nt	nt	nt
COc1ccc(Nc2nc3c(S(=O)(=O)c4ccccc4)nnn3c3ccsc23)cc1OC	nt	-13%	nt	-21%[59 µM]	52%	-27%
CC1(C)CC(N2CCCC2)=CC(=[N+]2CCCCC2)C1	7	-11%	9	?	-14%	-24%
CC(C)C[C@H](NC(=O)[C@@H]1Cc2ccccc2CN1)C(=O)Nc1ccc(C(C)C)cc1	-4	-30%	-1	28µM*	10%	?
Nc1ccc(C(CC(=O)O)n2cccc2)cc1 (stereo not given)	-9	?	-3	?	?	79µM*
CC(=O)C1=C(C)NC(SCC(=O)c2ccccc2)=C(C#N)C1c1ccco1 (stereo not given)	nt	nt	nt	?	nt	12%
O=C(/C=C/c1ccco1)Nc1ccc(-c2nc3ccccc3[nH]2)cc1	5	-3%	-3	40µM*	6%	?
NS(=O)(=O)c1ccc(CCNC(=O)c2ccc3nccnc3c2)cc1	-22	40µM*	?	nt	71µM*	nt
CCOc1ccc(NC(=S)NCCCN2CCN(c3ccc(OC)cc3)CC2)cc1	-15	?	-12	40µM*	-5%	35µM*
CCCN1CNc2c(c(=O)[nH]c(=S)n2CCc2c(OC)cccc2OC)C1	nt	-17%	nt	nt	22%	nt
COC(=O)c1c(NC(=O)/C=C/C(=O)O)sc(Cc2ccccc2)c1C	6	-23%	-7	5%[59 µM]	10%	-27%
O=C1O[C@@H]([C@@H](O)CO)[C@@H](O)[C@H]1O	nt	nt	nt	-41%[12.7 µM]	nt	nt
O=C1c2ccccc2C(=O)N1CCc1nc(-c2ccccn2)no1	-7	-7%	-7	-2%[59 µM]	9%	-3%
SMILES	CtBP-E1A inh	JMJD2A Tudor inh	Six1-Eya2 blk	G9a inh	HP1b binding inh	BAZ2B inh
[O-]C(=C(C(=S)Nc1cccc2ccccc12)[n+]1ccccc1)c1ccc2c(c1)OCCO2	-24	?	-13	nt	?	nt
CCCN1CCC(N(CCc2ccccc2)Cc2ccccc2)CC1	nt	-16%	-7	-22%	21%	-2%
O=[N+]([O-])c1ccc(/C=N/NS(=O)(=O)c2ccc(Cl)cc2)o1	0	?	-7	3.5µM*	24%	-38%
FC(F)Oc1ccc(-c2csc(=Nc3cccnc3)n2CC2CCCO2)cc1 (stereo not given)	-9	-28%[57.1 µM]	-12	?	?	45µM*
COc1cc(OC)cc(C(=O)Nc2ccc3c(c2)N(C2CCCC2)C(=O)c2ccccc2S3)c1	nt	-15%	nt	0%[59 µM]	19%	-6%
COc1cccc(C2=CC(c3ccc(N(C)C)cc3)n3nnnc3N2)c1 (stereo not given)	-2	-6%	-12	?	45%	-34%
CC(=O)NC1C(=O)N(CCN2CCOCC2)c2ccc(F)cc21 (stereo not given)	nt	22µM*	-4	32µM*	-2%	10µM*
CC1=C(C(=O)OC2CCCC2)C(c2ccc(F)cc2F)CC(=O)N1 (stereo not given)	nt	-9%	nt	-3%[59 µM]	34%	-1%
Cc1ccc2c(-c3csc(N)n3)c[nH]c2c1	nt	nt	nt	45µM*	nt	-27%
COc1ccc(C(=O)N(Cc2ccco2)Cc2cccs2)c(OC)c1	nt	-31%	nt	nt	12%	nt
CCn1nc(C)c(CNC(=O)c2ccc(OC3CCN(Cc4ccccn4)CC3)cc2)c1C	-5	-10%	-10	-5%	11%	79µM*
C=CCOc1ccc(/C(O)=C2/C(=O)C(=O)N(CCCN3CCOCC3)C2c2ccccc2)cc1 (stereo not given)	-4	?	9	nt	-7%	nt
Cc1ccc(CNC(=O)c2ccc(CSCc3ccc(C)cc3)o2)cc1	nt	32µM*	nt	10%[59 µM]	33%	29%
Cc1ccccc1OCc1nnc(SCC(=O)O)n1-c1ccccc1	nt	-11%	10	9%[0.501 µM]	24%	-27%
O=C(NC(c1ccccc1)c1cc(Cl)c2cccnc2c1O)c1cccnc1 (stereo not given)	nt	nt	nt	-24%[59 µM]	nt	1%
COc1cc(OC)cc(-c2n[nH]c(=S)n2-c2cc(OC)ccc2OC)c1	2	7.9µM*	-2	?	20%	-1%
N#C/C(=C\c1ccc(-c2ccccc2[N+](=O)[O-])o1)C(=O)N1CCOCC1	-12	-28%	-17	?	11%	?
O=Cc1ccc(-c2ccccc2OC(F)(F)F)o1	0	3%	12	18%	21%	-2%
O=C(CNc1ccccc1Cl)c1ccc(Br)cc1	7	-10%	9	79µM*	45%	3%
N#Cc1ccc(C(=O)OCC(=O)N2CCCC2)cc1	11	-7%	-2	45µM*	12%	3%
[N-]=[N+]=Nc1ccc(C(=O)CSC[C@H](NC(=O)CC[C@H](N)C(=O)O)C(=O)NCC(=O)O)cc1	nt	nt	nt	32µM*!	nt	nt

Screening data as filed in PubChem.
